Substitutions are numbered along the chain they refer to.
What was measured:
Test in all cases: HT-SELEX; high values mean tight binding
Details in all cases: protein: recombinant; vector His6-GST; dsDNA, one strand shown
SALL4 ZFC4 WT (HT-SELEX) = target: T1, SALL4 ZFC4 WT (HT-SELEX) (Mus musculus, UniProt Q8BX22 870-940)
T1 sequence: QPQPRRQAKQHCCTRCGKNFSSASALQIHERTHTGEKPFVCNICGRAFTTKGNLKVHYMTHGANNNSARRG
Summary of the method: (§1)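 For each canonical k-mer, binding signal is the read fraction as fold change versus the initial random library. Data came from up to 6 triplicate cycles in which purified recombinant mouse SALL4 zinc finger cluster 4 (residues 870–940, 1 µg) was incubated 10 min at room temperature with library DNA (1.5 µg first cycle, 200 ng later) in 100 µl of 10 mM Tris–HCl pH 7.5, 50 mM NaCl, poly(dI-dC), DTT, followed by Ni2+ bead capture, PCR amplification, MiSeq sequencing and a 6-mer scan.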

[1] = target: T2, SALL4 ZFC4 R900W (HT-SELEX) (Mus musculus, UniProt Q8BX22 870-940, R900W)
T2 sequence: T1 sequence with R31W
Summary of the method: as §1

[2] = target: T3, SALL4 ZFC4 G921D (HT-SELEX) (Mus musculus, UniProt Q8BX22 870-940, G921D)
T3 sequence: T1 sequence with G52D
Summary of the method: as §1

Sequence	binding signal (SALL4 ZFC4 WT (HT-SELEX))	binding signal [1]	binding signal [2]
CCTATC	0.811 ± 0.0304 fold-change vs cycle 0	0.939 ± 0.00665 fold-change vs cycle 0	0.994 ± 0.0224 fold-change vs cycle 0
CATCAC	0.892 ± 0.0417 fold-change vs cycle 0	0.975 ± 0.0159 fold-change vs cycle 0	1.032 ± 0.00917 fold-change vs cycle 0
CTGACC	0.426 ± 0.0325 fold-change vs cycle 0	0.52 ± 0.0363 fold-change vs cycle 0	0.621 ± 0.0521 fold-change vs cycle 0
AAGGAG	1 ± 0.0181 fold-change vs cycle 0	1.14 ± 0.0427 fold-change vs cycle 0	1.13 ± 0.0474 fold-change vs cycle 0
CGTCAA	0.564 ± 0.0126 fold-change vs cycle 0	0.667 ± 0.0148 fold-change vs cycle 0	0.765 ± 0.0373 fold-change vs cycle 0
TATGAA	3.56 ± 0.299 fold-change vs cycle 0	2.1 ± 0.116 fold-change vs cycle 0	1.85 ± 0.171 fold-change vs cycle 0
AGATAC	1.32 ± 0.0304 fold-change vs cycle 0	1.44 ± 0.052 fold-change vs cycle 0	1.4 ± 0.118 fold-change vs cycle 0
CACATG	0.752 ± 0.0217 fold-change vs cycle 0	0.8671 ± 0.00649 fold-change vs cycle 0	0.925 ± 0.0436 fold-change vs cycle 0
CGAATC	0.662 ± 0.00887 fold-change vs cycle 0	0.742 ± 0.0291 fold-change vs cycle 0	0.827 ± 0.0621 fold-change vs cycle 0
AACCAC	0.74 ± 0.0275 fold-change vs cycle 0	0.83 ± 0.0479 fold-change vs cycle 0	0.879 ± 0.0101 fold-change vs cycle 0
ACTCCC	0.553 ± 0.0252 fold-change vs cycle 0	0.612 ± 0.0294 fold-change vs cycle 0	0.716 ± 0.0322 fold-change vs cycle 0
TAGTGA	1.4 ± 0.0384 fold-change vs cycle 0	1.53 ± 0.027 fold-change vs cycle 0	1.43 ± 0.107 fold-change vs cycle 0
CACCAC	0.402 ± 0.0296 fold-change vs cycle 0	0.465 ± 0.0324 fold-change vs cycle 0	0.587 ± 0.0576 fold-change vs cycle 0
CAACTG	0.724 ± 0.0172 fold-change vs cycle 0	0.829 ± 0.0401 fold-change vs cycle 0	0.9 ± 0.0128 fold-change vs cycle 0
CACTGA	0.799 ± 0.0339 fold-change vs cycle 0	0.912 ± 0.0516 fold-change vs cycle 0	0.949 ± 0.00436 fold-change vs cycle 0
CTGACA	0.738 ± 0.0153 fold-change vs cycle 0	0.843 ± 0.0362 fold-change vs cycle 0	0.914 ± 0.0368 fold-change vs cycle 0
CAAAGC	0.565 ± 0.00649 fold-change vs cycle 0	0.654 ± 0.0334 fold-change vs cycle 0	0.761 ± 0.0246 fold-change vs cycle 0
GCTGTA	0.574 ± 0.0425 fold-change vs cycle 0	0.653 ± 0.0229 fold-change vs cycle 0	0.75 ± 0.0402 fold-change vs cycle 0
GGGACA	0.383 ± 0.0239 fold-change vs cycle 0	0.458 ± 0.0236 fold-change vs cycle 0	0.564 ± 0.0569 fold-change vs cycle 0
CGAAGA	0.723 ± 0.0365 fold-change vs cycle 0	0.802 ± 0.0443 fold-change vs cycle 0	0.859 ± 0.0315 fold-change vs cycle 0

Sequence	binding signal (SALL4 ZFC4 WT (HT-SELEX))	binding signal [1]	binding signal [2]
ATGAGA	1.52 ± 0.0648 fold-change vs cycle 0	1.6 ± 0.0511 fold-change vs cycle 0	1.48 ± 0.107 fold-change vs cycle 0
ATATCC	1.52 ± 0.0519 fold-change vs cycle 0	1.43 ± 0.0827 fold-change vs cycle 0	1.37 ± 0.0764 fold-change vs cycle 0
TCAAGA	1.32 ± 0.0482 fold-change vs cycle 0	1.49 ± 0.0445 fold-change vs cycle 0	1.4 ± 0.0701 fold-change vs cycle 0
GTTTAA	1.69 ± 0.0773 fold-change vs cycle 0	1.79 ± 0.0911 fold-change vs cycle 0	1.63 ± 0.153 fold-change vs cycle 0
GGATAA	1.38 ± 0.0543 fold-change vs cycle 0	1.52 ± 0.0741 fold-change vs cycle 0	1.34 ± 0.114 fold-change vs cycle 0
GCGATA	0.515 ± 0.0117 fold-change vs cycle 0	0.534 ± 0.0163 fold-change vs cycle 0	0.668 ± 0.0315 fold-change vs cycle 0
AATAGT	1.96 ± 0.0795 fold-change vs cycle 0	1.94 ± 0.0794 fold-change vs cycle 0	1.77 ± 0.136 fold-change vs cycle 0
ATGTTA	2.16 ± 0.126 fold-change vs cycle 0	2.08 ± 0.106 fold-change vs cycle 0	1.83 ± 0.212 fold-change vs cycle 0
AGTGCA	0.627 ± 0.0465 fold-change vs cycle 0	0.704 ± 0.0363 fold-change vs cycle 0	0.802 ± 0.0221 fold-change vs cycle 0
GTCTGA	0.754 ± 0.0534 fold-change vs cycle 0	0.884 ± 0.0322 fold-change vs cycle 0	0.945 ± 0.0454 fold-change vs cycle 0
TGTTAA	1.94 ± 0.0917 fold-change vs cycle 0	2 ± 0.113 fold-change vs cycle 0	1.77 ± 0.143 fold-change vs cycle 0
GATGTA	1.358 ± 0.0117 fold-change vs cycle 0	1.425 ± 0.0112 fold-change vs cycle 0	1.34 ± 0.0458 fold-change vs cycle 0
CAGTTA	1.43 ± 0.0431 fold-change vs cycle 0	1.46 ± 0.0224 fold-change vs cycle 0	1.36 ± 0.0634 fold-change vs cycle 0
AAGCAT	1.23 ± 0.027 fold-change vs cycle 0	1.26 ± 0.0143 fold-change vs cycle 0	1.273 ± 0.011 fold-change vs cycle 0
AGACAC	0.683 ± 0.0462 fold-change vs cycle 0	0.821 ± 0.037 fold-change vs cycle 0	0.923 ± 0.0183 fold-change vs cycle 0
TGGCAA	0.479 ± 0.0154 fold-change vs cycle 0	0.535 ± 0.0186 fold-change vs cycle 0	0.673 ± 0.0414 fold-change vs cycle 0
CCACTC	0.468 ± 0.0131 fold-change vs cycle 0	0.5154 ± 0.00212 fold-change vs cycle 0	0.62 ± 0.0734 fold-change vs cycle 0
ATGTGC	0.53 ± 0.0281 fold-change vs cycle 0	0.588 ± 0.00704 fold-change vs cycle 0	0.719 ± 0.0265 fold-change vs cycle 0
GAACAA	1.17 ± 0.0569 fold-change vs cycle 0	1.32 ± 0.0741 fold-change vs cycle 0	1.28 ± 0.0879 fold-change vs cycle 0
CAGTGA	0.806 ± 0.0191 fold-change vs cycle 0	0.934 ± 0.023 fold-change vs cycle 0	0.957 ± 0.0322 fold-change vs cycle 0

Sequence	binding signal (SALL4 ZFC4 WT (HT-SELEX))	binding signal [1]	binding signal [2]
AATCGA	1.08 ± 0.05 fold-change vs cycle 0	1.14 ± 0.0428 fold-change vs cycle 0	1.2 ± 0.0389 fold-change vs cycle 0
TCGAGA	0.763 ± 0.0625 fold-change vs cycle 0	0.863 ± 0.0493 fold-change vs cycle 0	0.945 ± 0.0348 fold-change vs cycle 0
CCTCTA	0.817 ± 0.034 fold-change vs cycle 0	0.915 ± 0.0455 fold-change vs cycle 0	0.953 ± 0.0421 fold-change vs cycle 0
GAGGGA	0.53 ± 0.0239 fold-change vs cycle 0	0.609 ± 0.0584 fold-change vs cycle 0	0.684 ± 0.0537 fold-change vs cycle 0
TTAAAA	2.8 ± 0.232 fold-change vs cycle 0	2.26 ± 0.146 fold-change vs cycle 0	1.97 ± 0.21 fold-change vs cycle 0
CAGAGG	0.463 ± 0.0456 fold-change vs cycle 0	0.548 ± 0.0393 fold-change vs cycle 0	0.65 ± 0.0673 fold-change vs cycle 0
CTGGAA	0.772 ± 0.02 fold-change vs cycle 0	0.891 ± 0.0485 fold-change vs cycle 0	0.926 ± 0.0429 fold-change vs cycle 0
GAGGAC	0.456 ± 0.0333 fold-change vs cycle 0	0.581 ± 0.0167 fold-change vs cycle 0	0.671 ± 0.0146 fold-change vs cycle 0
GAATTA	2.39 ± 0.113 fold-change vs cycle 0	1.95 ± 0.0992 fold-change vs cycle 0	1.75 ± 0.12 fold-change vs cycle 0
ATCTCA	1.42 ± 0.0416 fold-change vs cycle 0	1.5 ± 0.0539 fold-change vs cycle 0	1.43 ± 0.0584 fold-change vs cycle 0
AGTTCA	1.42 ± 0.0499 fold-change vs cycle 0	1.55 ± 0.0608 fold-change vs cycle 0	1.44 ± 0.0878 fold-change vs cycle 0
AGGTGG	0.487 ± 0.0135 fold-change vs cycle 0	0.556 ± 0.0106 fold-change vs cycle 0	0.647 ± 0.0454 fold-change vs cycle 0
AGGGGA	0.532 ± 0.0414 fold-change vs cycle 0	0.608 ± 0.0303 fold-change vs cycle 0	0.671 ± 0.0432 fold-change vs cycle 0
TTACAA	2.01 ± 0.0785 fold-change vs cycle 0	2.03 ± 0.0849 fold-change vs cycle 0	1.81 ± 0.143 fold-change vs cycle 0
AGGGAT	0.9983 ± 0.00779 fold-change vs cycle 0	1.11 ± 0.0341 fold-change vs cycle 0	1.07 ± 0.0457 fold-change vs cycle 0
CTCTAA	1.25 ± 0.0589 fold-change vs cycle 0	1.39 ± 0.103 fold-change vs cycle 0	1.36 ± 0.0965 fold-change vs cycle 0
CTAGGA	0.873 ± 0.029 fold-change vs cycle 0	0.993 ± 0.0392 fold-change vs cycle 0	0.975 ± 0.0202 fold-change vs cycle 0
ATACAT	2.32 ± 0.0956 fold-change vs cycle 0	2.02 ± 0.0564 fold-change vs cycle 0	1.83 ± 0.109 fold-change vs cycle 0
TAGTAA	2.21 ± 0.0521 fold-change vs cycle 0	2.24 ± 0.0692 fold-change vs cycle 0	1.89 ± 0.181 fold-change vs cycle 0
AGGTCA	0.772 ± 0.0359 fold-change vs cycle 0	0.893 ± 0.023 fold-change vs cycle 0	0.972 ± 0.0353 fold-change vs cycle 0
